Shown are actives, neighbours in structure and some others; about 12% of the full set was active somewhere.
PLK1 PBD inh = qHTS for Inhibitors of PLK1-PDB (polo-like kinase 1 - polo-box domain): Primary Screen; hit rate 2.8% among 360,000; AID 720504, 2013; Serine/threonine-protein kinase PLK1 (Homo sapiens), P53350; Plk1 PBD binding of FITC phosphopeptide, fluorescence polarization; Potency, µM, for the others: max response, negative = inhibition, actives largely listed as inhibitors; also: series mostly up to about 57 µM; nearly all actives have a fitted effect of over 65% in size
RORgamma inh = qHTS for inhibitors of ROR gamma transcriptional activity. Potency, µM (highest dose often 53.6 µM), inactives show at the highest dose activity change, negative = inhibition, usual class: inhibitors. Drosophila S2 Gal4-RORgamma UAS-luciferase reporter, 20 h. hit rate 5.4% among 310,000. AID 2551, 2010; also: nearly all actives have a fitted effect of over 60% in size
Target sequence (P51450 whole entry, looked up, the tested form may be a part): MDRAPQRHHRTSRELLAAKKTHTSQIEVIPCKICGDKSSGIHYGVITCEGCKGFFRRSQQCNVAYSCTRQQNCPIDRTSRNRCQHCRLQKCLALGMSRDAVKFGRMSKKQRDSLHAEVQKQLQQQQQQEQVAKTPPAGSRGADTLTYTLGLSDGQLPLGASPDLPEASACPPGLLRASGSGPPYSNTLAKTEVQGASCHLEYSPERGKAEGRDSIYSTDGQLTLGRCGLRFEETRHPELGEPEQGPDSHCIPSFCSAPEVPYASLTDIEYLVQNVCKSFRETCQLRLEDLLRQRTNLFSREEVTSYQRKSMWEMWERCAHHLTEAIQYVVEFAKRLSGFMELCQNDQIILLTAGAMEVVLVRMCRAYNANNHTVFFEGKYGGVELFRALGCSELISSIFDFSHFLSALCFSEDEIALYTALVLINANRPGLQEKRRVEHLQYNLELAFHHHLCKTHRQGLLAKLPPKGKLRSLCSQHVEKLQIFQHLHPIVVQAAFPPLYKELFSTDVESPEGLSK
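ROR gamma transcriptional activity was tracked as Gal4-UAS luciferase output in stably transfected Drosophila Schneider cells, with compound added 1 hr before 700 uM copper sulfate induction and a 20 hr ambient-temperature incubation.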
ALDH1A1 block = qHTS Assay for Inhibitors of Aldehyde Dehydrogenase 1 (ALDH1A1) | Aldehyde dehydrogenase 1A1 (Homo sapiens), P00352 | Purified ALDH1A1, NADH fluorescence, propionaldehyde substrate | Potency, µM (doses to about 75.3 µM), without a hit: at the highest dose activity, negative = inhibition, actives largely listed as inhibitors | hit rate 7.3% among 220,000 | AID 1030, 2008; active = well fitted inhibition curve with a large enough effect, not every such curve was filed as active; inconclusive = small, poorly fitted or top-dose-only effect, or another doubt; inactive = no such curve, though single readings can be large or run the other way;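 also: plate controls were no enzyme wells and a reference inhibitor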
Sfp PPTase inh = qHTS Assay for Inhibitors of Bacillus subtilis Sfp phosphopantetheinyl transferase (PPTase). hit rate 3.5% among 310,000. Potency, µM, without a hit: largest response in the series, negative = inhibition, hits mostly inhibitors. Biochemical Sfp PPTase activity, qHTS. AID 1490, 2009;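 also: the enzyme is Sfp with the accession as filed and its product quenches rhodamine fluorescence; 0% = enzyme reaction without inhibitor and -100% = no enzyme wells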
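With Hepes-Na pH 7.6 buffer containing 10 mM MgCl2, Sfp (15 nM) modified BHQ-2-YbbR (12.5 uM) using rhodamine-CoA (5 uM). Two reads 30 minutes apart at 525/598 nm yielded each well's rate.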
Gal4-VP16 FLuc = VP16 counterscreen qHTS for inhibitors of ROR gamma transcriptional activity; Drosophila S2 Gal4-VP16 UAS-luciferase, luminescence, 20 h; Potency, µM (doses to about 53.6 µM), for inactives: top-dose activity, negative = inhibition, hits mostly inhibitors; hit rate 3.5% among 310,000;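 also: Gal4-VP16 expression switched on by copper sulfate through the metallothionein promoter; nearly all actives have a fitted effect of over 50% in size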
Active calls of the source: *; u = inconclusive; x = no result given; [ ] = another dose, or the depositor's remark. Unless noted, calls follow the shape of the dose curve; as a rule, active = well fitted curve in the direction sought with a large enough effect; inconclusive = small, poorly fitted or top-dose-only effect, or another doubt; inactive = no such curve, though single readings can be large; an effect the other way counts as inactive or inconclusive. Unless noted, % is scaled to controls: 0 for no effect and ±100 for the full control effect; potency is read from the fitted curve at half-maximal effect.

SMILES | PLK1 PBD inh | RORgamma inh | ALDH1A1 block | Sfp PPTase inh | Gal4-VP16 FLuc
CCCCNC(=O)COC(=O)c1c2c(nc3ccccc13)/C(=C\c1cccs1)CC2 | -7% | x | x | x | x
O=C(CSc1ccc(-c2ccco2)nn1)NCc1ccccc1 | -10% | 35% | u | 22µM* | 28%
COc1ccc(NC(=O)c2nc[nH]c2C(=O)N2CCC(C)CC2)cc1 | -8% | 13µM* | x | 10% | u
CCC(=O)Nc1sc(C(=O)OC)c(C)c1C(=O)OC | 30µM* | u | u | -30% | 0%
COc1ccc2[nH]c3c(c2c1)CCN1C(=O)C(CC(=O)NCc2ccc(OC)c(OC)c2)C[C@H](C(=O)N2CCOCC2)[C@@]31CCC1CCCC1 (stereo not given in full) | 19µM* | x | x | x | x
C=CCn1c(O)c(N=NC(=O)OC(C)(C)C)c2ccccc21 | -3% | 18% | u | -1% | 21%
C#CCNC(=O)C1=C[C@@H](c2coc3ccccc3c2=O)C[C@@H](OCCCCO)O1 | 3% | 17% | 10µM* | 10% | 6%
O=C(NNC(=O)C1CC1)c1ccc(-c2ccccc2)cc1 | 1% | 17% | 1% | 12% | 11%
Cc1nccn1-c1ccc(C(F)(F)F)cc1[N+](=O)[O-] | -3% | -32% | u | 17% | 21%
CC(=O)c1cccc(NS(=O)(=O)c2c(C(=O)N3CCOCC3)c(C)n(C)c2C)c1 | -1% | -8% | x | 7% | 3%
CO/N=C(\C(=O)O)c1csc(NN=C(C)C)n1 | -4% | -33% | -5% | 35µM* | -8%
O=C(c1ccco1)N1CCN(C(=O)c2ccc(-c3ccc(Cl)cc3)o2)CC1 | -3% | x | x | x | x
Cc1cc(=O)oc2c(C(=O)/C=C/c3ccccc3)c(O)ccc12 | -11% | -1% | 9% | 12% | -21%
CC1(C)O[C@H]2C[C@@H]3[C@H]4CCC5=CC(=O)C=C[C@]5(C)[C@@]4(F)[C@@H](O)C[C@]3(C)[C@]2(C(=O)CO)O1 | x | 11% | 3% | 8% | -17%
FC(F)Sc1ccc(NC(=S)NC(c2ccccc2)c2ccccc2)cc1 | -12% | 7.1µM* | u | 27% | u
CC(C)(CCc1nc2ccccc2[nH]1)C(=O)O | x | x | 2%[13.5 µM] | x | x
C=CCn1c(SCC(=O)N2CCC(C)CC2)nc2c([nH]c3ccccc32)c1=O | 11% | x | x | x | x
CCCS(=O)(=O)NC(=O)C1(C)CCCN(C(=O)c2ccccc2OC(F)(F)F)C1 (stereo not given) | -12% | x | x | x | x
COc1ccc(OC)c(-n2nnnc2SCC(=O)NCc2ccc3c(c2)OCO3)c1 | -11% | 5% | 13µM* | 14% | -1%
CCOC(=O)c1ccc(NC=C2C(=O)OC3(CCCCC3)OC2=O)cc1 | 3% | 11% | u | 1% | 1%
CCS(=O)(=O)n1nc(C(=O)N2CCOCC2)nc1N | -15% | -11% | 2% | 8% | -1%
Cc1cccc(NC(=O)Nc2ccc(Oc3c(F)c(F)c(F)c(F)c3F)cc2)c1 | 0% | u | -2% | 16% | u
CCc1ccc2oc(-c3cc(N)cc(C)c3O)nc2c1 | -4% | u | u | 0% | 8.9µM*
CCOC(=O)CCN1C(=O)[C@H]2[C@H]3[C@H](O)[C@H](O)C/C(=N/OCC(C)C)[C@@H]3CC[C@@H]2C1=O | x | 9%[10 µM] | 12%[13.5 µM] | 18% | 1%[10 µM]
COc1ccc(NC(=O)CSc2nc3c(c(=O)n2-c2ccc(F)cc2)SCC3)cc1 | -2% | -2% | u | 11% | 1%
SMILES | PLK1 PBD inh | RORgamma inh | ALDH1A1 block | Sfp PPTase inh | Gal4-VP16 FLuc
Cc1ccc(CN(C)C(=O)C2CCCN2C(=O)c2cccs2)o1 (stereo not given) | -27% | 2% | u | 35µM* | -15%
COc1ccc(OC)c2[nH]c(=O)c(CCNC(=O)COc3ccccc3)cc12 | 3% | 43% | 2% | 11% | -6%
COc1ccc(-n2c(Cc3cccn3C)nnc2SCC(=O)Nc2ccc(C)cc2)cc1 | 1% | 34% | u | -2% | -1%
N#C/C(=C\c1ccc(O)cc1)C(=O)N1CCCC1 | -8% | 18% | u | 14% | -5%
COc1ccc(CCN2CC(C(=O)NCc3nc(C)c(C)s3)CCC2=O)cc1 (stereo not given) | -23% | 3% | x | -3% | 2%
C=CCn1c(SCc2ccccc2)nc2scc(-c3ccc(C)o3)c2c1=O | -9% | 6% | u | 28µM* | 7%
O=C(Nc1ccc(F)cc1)C(c1cc2ccccc2o1)N1CCN(C(=O)c2ccco2)CC1 (stereo not given) | -24% | x | x | x | x
COc1cc(C2c3c(oc4ccccc4c3=O)C(=O)N2Cc2ccncc2)ccc1O (stereo not given) | -6% | 27% | 25µM* | -7% | -1%
O=C(COc1cccc2cccnc12)NNC(=S)Nc1ccccc1 | x | 0.89µM* | u | -2% | -2%
COc1ccc(C2=NOC(C(=O)N3CCCc4ccccc43)C2)cc1 (stereo not given) | -14% | 28% | 13µM* | 4% | 2%
CCCCCC#CC[C@@H](O)/C=C/C=C/C=C\[C@@H](O)CCCC(=O)O | x | 9% | 11% | 0% | 5%
COC(=O)c1ccc(C(=O)NC(=S)Nc2nc3c(s2)CCCC3)cc1 | -10% | 2.2µM* | u | -5% | 7.1µM*
COc1cccc(-c2nc(CS(=O)(=O)CC(=O)N3CCCCC3)c(C)o2)c1 | -11% | -17% | x | 13% | -7%
CCc1nc2c(OCc3ccc(C(F)(F)F)cc3)cccn2c1N(C)C(=O)c1ccncc1 | 1% | x | x | x | x
CCC(C)C(N)C(=O)O (stereo not given) | x | 4% | x | 14% | 4%
C[C@@H](CO)NC(=O)c1ccc2c3n(nc2c1)-c1ccccc1CO3 | -11% | 6.3µM* | x | 3% | u
O=C(CNC(=O)[C@@H]1Cc2ccccc2CN1)Nc1ccc2c(c1)OCCO2 | -14% | 4% | x | -1% | 5%
Cc1cccc(-n2cnc3c(c2=O)c2nc4ccccc4nc2n3Cc2ccco2)c1 | -15% | u | u | 3.5µM* | -28%
Cc1ccnc2nc(C(=O)Nc3nnc(-c4ccc(Cl)cc4)o3)nn12 | -18% | -2% | 7% | -3% | -3%
Cc1ccc(/C=C/C(=O)Nc2ncc(C)s2)o1 | -9% | -18% | u | 13µM* | u
Cc1c(C(=O)NN2CCCCC2)nn(-c2ccc(Cl)cc2Cl)c1-c1ccc(Cl)cc1 | x | 24%[10 µM] | x | -12% | -13%
CCOC(=O)c1sc(NC(=O)C2CCCO2)c(C(=O)OCC)c1C (stereo not given) | x | 0% | 8.9µM* | 12% | 8%
COC(=O)c1c(NC(=O)C2CC2)sc(C(=O)Nc2ccccc2)c1C | 27µM* | 35% | 4% | 3% | -6%
CC(C)(C)c1ccc2c(c1)OC(C(=O)N/N=C\c1ccc[nH]1)CO2 (stereo not given) | -4% | 7.9µM* | x | 9% | 5µM*
Cc1nc2ccc(NS(=O)(=O)c3ccc4c(c3)OCCO4)cc2s1 | -6% | u | 1% | 7% | 8.9µM*
O=C(NCc1ccccc1)C(c1ccc(-c2ccccc2)cc1)N1CCN(CCN2CCOCC2)CC1 (stereo not given) | -1% | x | x | x | x
COc1cc(-c2nc(=S)[nH][nH]2)cc(OC)c1OC | -16% | -25% | u | 50µM* | 0%

Screening results (PubChem BioAssay)
